Most compounds without a hit are left out; they make up all but 8.8% or so of the library.
IL-1B inflam inh: inflammasome signaling inhibition, IL-1 beta readout. THP-1 LPS/ATP IL-1B secretion, AlphaLISA, 16 h; active compounds read low. activity change, % at 57.5 µM. 360,000 tested, 4.7% active. AID 743279; in the data active = activity change below about -50%; inconclusive = mostly about -30% to -49%
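THP-1 cells pretreated 1 hr with compounds (up to 57.5 uM final), then stimulated with LPS (250 ng/mL final) plus ATP (1.25 mM final); secreted IL-1B measured by AlphaLISA after 16 hr, decreased signal indicating inhibition.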
KB-V1 MDR tox: kills drug-selected multidrug resistant KB-V1 cells; 400,000 tested, 3.4% active; KB-V1 MDR cells viability, CellTiter-Glo, 72 h; Potency, µM (series often up to 46.1 µM), usual class: cytotoxic; also: potency is read from the fitted curve at half-maximal effect; nearly all actives have a fitted effect of over 60% in size
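Drug-selected KB-V1 cells, grown in DMEM lacking phenol red with 10% FBS, receive compound titrations; after three days at 37 degrees C, surviving cell ATP is quantified by CellTiter-Glo luminescence and responses normalized and curve-fitted.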
HT1080NT lethal: kills 2HG-producing HT-1080-NT fibrosarcoma cells; AID 686970; HT-1080-NT fibrosarcoma viability, CellTiter-Glo ATP luminescence, 48 h; 360,000 tested, 1.6% active; Potency, µM (titrated, usually from 46.1 µM), inactives show at the top dose activity, negative = less viability, most hits filed as cytotoxic;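 also: NT is the 2HG producing partner of a matched IDH1 knockdown line; potency is read from the fitted curve at half-maximal effect; 0% = DMSO-treated cells and -100% = media-only wells without cells; nearly all actives have a fitted effect of over 55% in size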
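750 cells/well, RPMI + 5% FBS; 2 h settle, compound pin-transfer, 48 h at 37 degrees C. CellTiter-Glo 10 min RT, luminescence. Normalized to DMSO and media-only wells.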
HT1080 IDH1KD tx: HT-1080 IDH1 knockdown cell toxicity (counter line); HT-1080 IDH1 knockdown viability, ATP luminescence, 48 h; Potency, µM (series often up to 46.1 µM), without a hit: top-dose activity, negative = toxicity, hits mostly cytotoxic; 360,000 tested, 2% active; AID 686971;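 also: potency is read from the fitted curve at half-maximal effect; 0% = DMSO wells and -100% = cell-free medium wells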
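Viability of IDH1-knockdown HT-1080 fibrosarcoma cells was assessed by CellTiter-Glo after 48 h at 37 °C with titrated compound; concentration-effect curves were classified by fit quality and response size.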
KB-3-1 tox: kills parental KB-3-1 adenocarcinoma cells | KB-3-1 viability, CellTiter-Glo ATP luminescence, 72 h | 400,000 tested, 1.4% active | Potency, µM (titrated, usually from 46.1 µM), hits mostly cytotoxic; also: potency is read from the fitted curve at half-maximal effect; nearly all actives have a fitted effect of over 60% in size
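Cytotoxicity measured as CellTiter-Glo luminescence after 72 h at 37 C. Compound titrations were pinned onto drug-naive KB-3-1 parental adenocarcinoma cells grown in DMEM with 10% FBS, and normalized data fitted to concentration-response curves.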
* = called active by the depositor. Unless noted, calls follow the shape of the dose curve; as a rule, active = well fitted curve in the direction sought with a large enough effect; inconclusive = small, poorly fitted or top-dose-only effect, or another doubt; inactive = no such curve, though single readings can be large; an effect the other way counts as inactive or inconclusive. Unless noted, % is scaled to controls: 0 for no effect and ±100 for the full control effect.

Results for O=C1CCCC2=C1C1(CCCC1)N=C(Nc1nc3cc(Cl)ccc3o1)N2 ?
KB-V1 MDR tox: inconclusive; KB-3-1 tox: inactive

How did c1csc(CNc2nc(NCC3CCCCC3)c3sccc3n2)c1 do in these assays?
IL-1B inflam inh: inconclusive; KB-V1 MDR tox: inconclusive; HT1080NT lethal: inconclusive; HT1080 IDH1KD tx: inconclusive; KB-3-1 tox: inactive

Results for COCCCNC(=O)C1CCCN(C(=O)c2cnn(-c3ccc(F)cc3)c2-n2cccc2)C1 (configuration not stated) ?
KB-V1 MDR tox: inactive; KB-3-1 tox: inactive

What do the screens show for `O=C(CN(C(=O)c1ccccc1Cl)N1C(=O)CCCC1=O)c1ccc(Cl)cc1`?
IL-1B inflam inh: 5; KB-V1 MDR tox: inactive; HT1080NT lethal: 0%; HT1080 IDH1KD tx: 9%; KB-3-1 tox: inactive

How did Cc1ccc(C)c(S(=O)(=O)N2CCCOC2CNC(=O)C(=O)NCCC2=CCCCC2)c1 (configuration not stated) do in these assays?
IL-1B inflam inh: 0; KB-V1 MDR tox: 5.2µM*; HT1080NT lethal: 6%; HT1080 IDH1KD tx: 4%; KB-3-1 tox: inactive

What do the screens show for `CS(=O)(=O)c1ccc(NC(=O)COc2ccccc2C(=O)Nc2ccccc2)cc1`?
KB-V1 MDR tox: inactive; KB-3-1 tox: inactive

How did Cc1cc(C(=O)COC(=O)c2ccc(O)cc2)c(C)n1Cc1ccco1 do in these assays?
IL-1B inflam inh: 3; KB-V1 MDR tox: inactive; HT1080NT lethal: -1%; HT1080 IDH1KD tx: -10%; KB-3-1 tox: inactive

Results for CCOC(=O)Cn1c(=O)oc2cc(S(=O)(=O)N(C)c3cccc(C)c3)ccc21 ?
IL-1B inflam inh: 22; KB-V1 MDR tox: inactive; HT1080NT lethal: -6%; HT1080 IDH1KD tx: 0%; KB-3-1 tox: inactive

Results for COc1ccc(CC(N)c2csc(NC(=O)NCc3ccccc3)n2)cc1 (configuration not stated) ?
IL-1B inflam inh: -15; KB-V1 MDR tox: inactive; HT1080NT lethal: inconclusive; HT1080 IDH1KD tx: 18µM*; KB-3-1 tox: inactive

How did COC(=O)C1=CN(c2c(C)cc(C)cc2C)C(N)=C(C#N)C1c1ccccc1 (configuration not stated) do in these assays?
IL-1B inflam inh: -13; KB-V1 MDR tox: inconclusive; HT1080NT lethal: -29%; HT1080 IDH1KD tx: -29%; KB-3-1 tox: inactive

What do the screens show for `Cc1cc(-c2ccc(C(C)C)c(S(=O)(=O)N3CCC(C)CC3)c2)on1`?
IL-1B inflam inh: 13; KB-V1 MDR tox: inactive; HT1080NT lethal: inconclusive; HT1080 IDH1KD tx: inconclusive; KB-3-1 tox: 21µM*

What do the screens show for `Cc1ccc(OCC(=O)N2N=C(c3ccc(Cl)cc3)CC2c2ccco2)c([N+](=O)[O-])n1` (configuration not stated)?
IL-1B inflam inh: -54*; KB-V1 MDR tox: inactive; HT1080NT lethal: -27%; HT1080 IDH1KD tx: -26%; KB-3-1 tox: inactive

Results for O=C(CSC(=S)N1CCCCC1)Nc1nc(-c2ccccc2)c(-c2ccccc2)o1 ?
IL-1B inflam inh: 18; KB-V1 MDR tox: 23µM*; HT1080NT lethal: 2%; HT1080 IDH1KD tx: 1%; KB-3-1 tox: inactive

How did c1ccc(CN2CCN(c3nc(NCc4ccco4)c4ccccc4n3)CC2)cc1 do in these assays?
IL-1B inflam inh: -64*; KB-V1 MDR tox: 3.7µM*; HT1080NT lethal: -24%; HT1080 IDH1KD tx: inconclusive; KB-3-1 tox: inconclusive

How did COC(=O)c1ccccc1NC(=O)CSCC(=O)Nc1ccccc1OC do in these assays?
IL-1B inflam inh: 14; KB-V1 MDR tox: 9.2µM*; HT1080NT lethal: 6%; HT1080 IDH1KD tx: 4%; KB-3-1 tox: inactive

How did Cc1c(N=C/C=C2/N(C)c3ccccc3C2(C)C)c(=O)n(-c2ccccc2)n1C do in these assays?
IL-1B inflam inh: -7; KB-V1 MDR tox: inactive; HT1080NT lethal: -7%; HT1080 IDH1KD tx: 21%; KB-3-1 tox: inactive

What do the screens show for `Nc1c(C(=O)OCC2CCCO2)c2nc3ccccc3nc2n1C1CCCC1` (configuration not stated)?
IL-1B inflam inh: 2; KB-V1 MDR tox: 23µM*; HT1080NT lethal: -2%; HT1080 IDH1KD tx: -4%; KB-3-1 tox: inconclusive

Results for Cc1ccc(-c2cc(N)n(-c3ccc(F)cc3)n2)cc1 ?
IL-1B inflam inh: -25; KB-V1 MDR tox: inactive; HT1080NT lethal: 2%; HT1080 IDH1KD tx: 1%; KB-3-1 tox: inactive

Results for c1ccc(CN2CCN(c3cnc4ccccc4n3)CC2)cc1 ?
IL-1B inflam inh: 22; KB-V1 MDR tox: inactive; HT1080NT lethal: 0%; HT1080 IDH1KD tx: -2%; KB-3-1 tox: inactive

What do the screens show for `CN(C)c1ccc(/C=C/c2ccnc3ccccc23)cc1C=O`?
KB-V1 MDR tox: inactive; KB-3-1 tox: inactive

How did Oc1ccccc1Nc1nc(NCc2ccco2)c2ccccc2n1 do in these assays?
IL-1B inflam inh: -63*; KB-V1 MDR tox: inactive; HT1080NT lethal: -13%; HT1080 IDH1KD tx: -6%; KB-3-1 tox: inactive

Results for O=C(Nc1cccc(Cl)c1)Nc1cc(S(=O)(=O)N2CCCCC2)ccc1Cl ?
IL-1B inflam inh: -88*; KB-V1 MDR tox: inconclusive; HT1080NT lethal: inconclusive; HT1080 IDH1KD tx: 26µM*; KB-3-1 tox: inconclusive

How did CC1(C)Cc2c(c(N3CCCC3)nc3sc4c(N5CCN(CCO)CC5)ncnc4c23)CO1 do in these assays?
IL-1B inflam inh: -61*; KB-V1 MDR tox: inconclusive; HT1080NT lethal: inconclusive; HT1080 IDH1KD tx: -5%; KB-3-1 tox: inactive

Results for CCOc1ccc(S(=O)(=O)N2CCC(C(=O)NC3CC3)CC2)cc1Cl ?
IL-1B inflam inh: -10; KB-V1 MDR tox: inactive; HT1080NT lethal: 3%; HT1080 IDH1KD tx: 0%; KB-3-1 tox: inactive

What do the screens show for `COc1cc2c(c(OC)c1OC)C(c1ccc3c(c1)OCO3)CC(=O)O2` (configuration not stated)?
IL-1B inflam inh: 33; KB-V1 MDR tox: inactive; HT1080NT lethal: -6%; HT1080 IDH1KD tx: 8%; KB-3-1 tox: inactive

How did COC(=O)c1ccc(CNC(=O)COC(=O)/C=C/c2ccc(O)c(OC)c2)cc1 do in these assays?
IL-1B inflam inh: -68*; KB-V1 MDR tox: inactive; HT1080NT lethal: 8%; HT1080 IDH1KD tx: 8%; KB-3-1 tox: inactive

How did O=C(Nc1sc2c(c1C(=O)c1ccccc1)CCCC2)c1cccnc1 do in these assays?
IL-1B inflam inh: 23; KB-V1 MDR tox: inactive; HT1080NT lethal: -2%; HT1080 IDH1KD tx: -2%; KB-3-1 tox: inactive

What do the screens show for `CCOC(=O)C(C(=O)OCC)C1N=C(N)N=C2Oc3ccccc3N21` (configuration not stated)?
IL-1B inflam inh: -4; KB-V1 MDR tox: inactive; HT1080NT lethal: inconclusive; HT1080 IDH1KD tx: 10µM*; KB-3-1 tox: inactive

Results for COc1ccc(/C=C/c2nc3ccccc3n2C)cc1 ?
IL-1B inflam inh: -73*; KB-V1 MDR tox: 4.1µM*; HT1080NT lethal: 5.2µM*; HT1080 IDH1KD tx: 4.6µM*; KB-3-1 tox: 5.2µM*

Bioassay records as filed in PubChem.
